Compound activity as filed in PubChem BioAssay.
Most compounds without a hit are left out; they make up all but 0.92% or so of the library.
LAP4 TOR yeast = modulators of LAP4-GFP expression in yeast, primary screen, S. cerevisiae, multiplex flow cytometry, MLPCN library; GFP response vs DMSO, % at 10 µM; actives 0.34% (n = 320,000); 3 h; median GFP as percent of DMSO wells;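 active = GFP response vs DMSO above a set limit, about the screen mean plus 3 SD, cut at about 150% in these data; inconclusive = under 70 cell events counted for the yeast strain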
MEP2 TOR yeast = modulators of MEP2-GFP levels in yeast, primary screen, S. cerevisiae, multiplex flow cytometry, MLPCN library; S. cerevisiae MEP2-GFP strain, 3 h; 100% = DMSO control level; GFP response vs DMSO, % at 10 µM; actives 0.51% (n = 330,000);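 active = GFP response versus DMSO above a set limit, roughly screen mean plus 3 SD, cut at about 180% in these data; inconclusive = fewer than 70 cells counted for a yeast strain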;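 also: median GFP fluorescence of the barcode-gated MEP2-GFP cells per well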
AGP1 TOR yeast = modulators of AGP1-GFP expression in yeast TOR pathway, primary screen, cell-based, multiplex flow cytometry, S. cerevisiae, MLPCN library; actives 0.02% (n = 320,000); GFP response vs DMSO, % at 10 µM; 3 h; GFP as percent of DMSO wells;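 active = GFP response relative to DMSO above a set limit, near screen average plus 3 SD, cut at about 150% in these data; inconclusive = fewer than 70 cells counted for the yeast strain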;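 also: median GFP channel fluorescence of the gated AGP1 strain per well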
RPL19A-GFP yeast = RPL19A-GFP expression modulators in yeast, primary screen, cell-based, S. cerevisiae, multiplex flow cytometry, MLPCN; percent response vs DMSO, % at 10 µM; S. cerevisiae RPL19A-GFP strain, 3 h; stronger effect = lower value; actives 0.3% (n = 330,000);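 active = percent response vs DMSO below 50%; inconclusive = fewer than 70 events counted for the yeast strain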;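 also: median channel GFP fluorescence of the barcoded RPL19A-GFP strain; lower means less RPL19A-GFP as with rapamycin TOR inhibition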
CIT2-GFP yeast = modulators of CIT2-GFP expression in yeast, primary screen, S. cerevisiae, GFP fusion, multiplex flow cytometry, MLPCN library; S. cerevisiae CIT2-GFP strain, 3 h; 100 means same as DMSO wells; GFP response vs DMSO, % at 10 µM; actives 0.065% (n = 320,000);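 active = GFP response relative to DMSO above a set limit, near the screen mean plus 3 SD, cut at about 150% in these data; inconclusive = Fewer than 70 cells measured for a yeast strain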;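 also: ratio of well median GFP fluorescence to mean of DMSO wells on the plate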
Numbers stand for hits; ! = a repeat was not active; [ ] = remark or other dose.

How did O=S(=O)(c1ccc(Cl)cc1)c1cnc(-c2cccnc2)nc1-c1ccccc1 do in these assays?
LAP4 TOR yeast: inactive; MEP2 TOR yeast: 221[may fluoresce violet]; AGP1 TOR yeast: inconclusive; RPL19A-GFP yeast: inactive; CIT2-GFP yeast: inconclusive

Results for Cc1cccn2cc(CCNC(=O)Cc3cccs3)nc12 ?
LAP4 TOR yeast: inactive; MEP2 TOR yeast: inactive; AGP1 TOR yeast: inactive; RPL19A-GFP yeast: inactive; CIT2-GFP yeast: inactive

How did Nc1nc(NCCc2ccccc2)nc(NCc2ccccc2)c1[N+](=O)[O-] do in these assays?
LAP4 TOR yeast: inactive; MEP2 TOR yeast: inactive; AGP1 TOR yeast: inactive; RPL19A-GFP yeast: inactive; CIT2-GFP yeast: inactive

What do the screens show for `CC(C)(O)CNC(=O)Nc1ccc(Cl)c(Cl)c1`?
LAP4 TOR yeast: inactive; MEP2 TOR yeast: inactive; AGP1 TOR yeast: inconclusive; RPL19A-GFP yeast: 29.9[may fluoresce violet]; CIT2-GFP yeast: inconclusive

How did COc1cc2ccc(=O)oc2c(O[C@@H]2O[C@H](CO)[C@@H](O)[C@H](O)[C@H]2O)c1O do in these assays?
LAP4 TOR yeast: inactive; MEP2 TOR yeast: 286.8[may fluoresce violet]; AGP1 TOR yeast: inconclusive; RPL19A-GFP yeast: 46.0[may fluoresce violet]; CIT2-GFP yeast: inconclusive

How did O=C(O)CCc1ccc(-c2ccc(Br)cc2)o1 do in these assays?
LAP4 TOR yeast: 152.6; MEP2 TOR yeast: inactive; AGP1 TOR yeast: inactive; RPL19A-GFP yeast: inactive; CIT2-GFP yeast: inactive

How did CCOC(=O)c1nn(-c2ccc(OCC)cc2)c2nc(-c3cccc(OC)c3)c(C#N)c(=O)n12 do in these assays?
LAP4 TOR yeast: inactive; MEP2 TOR yeast: inactive; AGP1 TOR yeast: inactive; RPL19A-GFP yeast: inactive; CIT2-GFP yeast: inactive

Results for CCOC(=O)NNc1ccccc1 ?
LAP4 TOR yeast: inactive; MEP2 TOR yeast: inactive; AGP1 TOR yeast: inactive; RPL19A-GFP yeast: inactive; CIT2-GFP yeast: inactive

How did O=C1CCC([N+](=O)[O-])C(c2ccc(Cl)cc2)N1 (stereo unspecified) do in these assays?
LAP4 TOR yeast: inconclusive; MEP2 TOR yeast: inconclusive; AGP1 TOR yeast: inconclusive; RPL19A-GFP yeast: 43[may fluoresce violet]; CIT2-GFP yeast: inconclusive

What do the screens show for `CCOC(=O)c1ccc(-c2ccc3c(=O)c4ccccc4n(C)c3c2)cc1F`?
LAP4 TOR yeast: inactive; MEP2 TOR yeast: inactive; AGP1 TOR yeast: inactive; RPL19A-GFP yeast: inactive; CIT2-GFP yeast: inactive

How did O=C(NCCc1ccccc1)C(=O)NCC1OCCN1S(=O)(=O)c1ccc([N+](=O)[O-])cc1 (stereo unspecified) do in these assays?
LAP4 TOR yeast: inactive; MEP2 TOR yeast: inactive; AGP1 TOR yeast: inactive; RPL19A-GFP yeast: inactive; CIT2-GFP yeast: inactive

Results for COc1ccccc1N1CCN(CC(O)c2ccccc2)CC1 (stereo unspecified) ?
LAP4 TOR yeast: inactive; MEP2 TOR yeast: 290.2[may fluoresce violet]; AGP1 TOR yeast: inconclusive; RPL19A-GFP yeast: 46.0[may fluoresce violet]; CIT2-GFP yeast: inconclusive

Results for COc1ccc(C2=NOC(C(=O)Nc3ccc4c(c3)OCCO4)C2)cc1OC (stereo unspecified) ?
LAP4 TOR yeast: inactive; MEP2 TOR yeast: inactive; AGP1 TOR yeast: inactive; RPL19A-GFP yeast: inactive; CIT2-GFP yeast: inactive

How did COC1=CC(=O)[C@@]2([C@@H]1O)[C@@H](Cl)C[C@]13C(OC)=C(OC)C(=O)C[C@]21CCN3C do in these assays?
LAP4 TOR yeast: inactive; MEP2 TOR yeast: inactive; AGP1 TOR yeast: inactive; RPL19A-GFP yeast: inactive; CIT2-GFP yeast: inactive

What do the screens show for `Nc1cc(=O)[nH]c(SCc2csc(-c3ccccc3)n2)n1`?
LAP4 TOR yeast: inactive; MEP2 TOR yeast: inactive; AGP1 TOR yeast: inactive; RPL19A-GFP yeast: inactive; CIT2-GFP yeast: inactive

Results for O=c1c2c(-c3ccc(Cl)cc3)csc2ncn1/N=C/c1cccc([N+](=O)[O-])c1O ?
LAP4 TOR yeast: 201.2; MEP2 TOR yeast: 575.3; AGP1 TOR yeast: inactive; RPL19A-GFP yeast: inactive; CIT2-GFP yeast: inactive

Results for Cn1c(N)c(C(=O)COC(=O)c2cccs2)c(=O)n(C)c1=O ?
LAP4 TOR yeast: inactive; MEP2 TOR yeast: 273[may fluoresce violet]; AGP1 TOR yeast: inconclusive; RPL19A-GFP yeast: inactive; CIT2-GFP yeast: inconclusive

Results for O=C(Nc1nnc(-c2cccs2)o1)c1cc(-c2ccccc2)nc2ccccc12 ?
LAP4 TOR yeast: 152; MEP2 TOR yeast: inactive; AGP1 TOR yeast: inactive; RPL19A-GFP yeast: inactive; CIT2-GFP yeast: inactive

Results for Cc1cccc(N(C(=O)c2csnn2)C(C(=O)NC(C)(C)C)c2cccs2)c1 (stereo unspecified) ?
LAP4 TOR yeast: inactive; MEP2 TOR yeast: inactive; AGP1 TOR yeast: inactive; RPL19A-GFP yeast: inactive; CIT2-GFP yeast: inactive

What do the screens show for `O=C(COc1ccccc1)Nc1c2c(nn1-c1ccccc1)CS(=O)C2` (stereo unspecified)?
LAP4 TOR yeast: 165; MEP2 TOR yeast: inactive; AGP1 TOR yeast: inactive; RPL19A-GFP yeast: inactive; CIT2-GFP yeast: inactive

How did O=C(NCC(=O)N1CCN(c2ccccc2O)CC1)C1CCCCC1 do in these assays?
LAP4 TOR yeast: inactive; MEP2 TOR yeast: inactive; AGP1 TOR yeast: inactive; RPL19A-GFP yeast: inactive; CIT2-GFP yeast: inactive

What do the screens show for `CC(=O)CC(c1ccccc1)c1c(O)c2ccccc2oc1=O` (stereo unspecified)?
LAP4 TOR yeast: inactive; MEP2 TOR yeast: 211.7![may fluoresce violet]; AGP1 TOR yeast: inconclusive; RPL19A-GFP yeast: 40.4![may fluoresce violet]; CIT2-GFP yeast: inconclusive

What do the screens show for `O=C(NC(=S)Nc1ccc2oc(=O)ccc2c1)c1cccc(F)c1`?
LAP4 TOR yeast: inactive; MEP2 TOR yeast: inactive; AGP1 TOR yeast: inactive; RPL19A-GFP yeast: inactive; CIT2-GFP yeast: inactive

What do the screens show for `COc1ccc(NS(=O)(=O)c2cccc(C(=O)NCC(c3ccco3)N(C)C)c2)cc1` (stereo unspecified)?
LAP4 TOR yeast: inactive; MEP2 TOR yeast: inactive; AGP1 TOR yeast: inactive; RPL19A-GFP yeast: inactive; CIT2-GFP yeast: inactive

What do the screens show for `CCNc1ccc(C(=O)OCC(=O)Nc2cc(C)on2)cc1[N+](=O)[O-]`?
LAP4 TOR yeast: inactive; MEP2 TOR yeast: inactive; AGP1 TOR yeast: inactive; RPL19A-GFP yeast: inactive; CIT2-GFP yeast: inactive

How did Cc1c(Br)cc(C(=O)O)c(C)c1C do in these assays?
LAP4 TOR yeast: 165.8; MEP2 TOR yeast: inactive; AGP1 TOR yeast: inactive; RPL19A-GFP yeast: inactive; CIT2-GFP yeast: inactive

How did O=C(OCC(=O)N1CCN(C(=O)c2ccco2)CC1)c1cn(-c2ccccc2)nc1-c1ccccc1 do in these assays?
LAP4 TOR yeast: inactive; MEP2 TOR yeast: inactive; AGP1 TOR yeast: inactive; RPL19A-GFP yeast: inactive; CIT2-GFP yeast: inactive

What do the screens show for `CCOc1ccc(OCCC(=O)N(CC)CC(=O)NCc2cccs2)cc1`?
LAP4 TOR yeast: inactive; MEP2 TOR yeast: inactive; AGP1 TOR yeast: inactive; RPL19A-GFP yeast: inactive; CIT2-GFP yeast: inactive

How did Cc1[nH][nH]c(=O)c1C(c1ccc(-c2ccc(F)cc2)o1)c1c(C)[nH][nH]c1=O do in these assays?
LAP4 TOR yeast: inactive; MEP2 TOR yeast: inactive; AGP1 TOR yeast: inactive; RPL19A-GFP yeast: inactive; CIT2-GFP yeast: inactive

How did O=C(COc1ccc2ccc(=O)oc2c1)Nc1ccc(CN2CCOCC2)cc1 do in these assays?
LAP4 TOR yeast: inactive; MEP2 TOR yeast: inactive; AGP1 TOR yeast: inconclusive; RPL19A-GFP yeast: 15.4[may fluoresce violet]; CIT2-GFP yeast: inconclusive

What do the screens show for `O=C(NCc1cccnc1)c1cnc2n(c1=O)CCS2`?
LAP4 TOR yeast: 188; MEP2 TOR yeast: 250; AGP1 TOR yeast: inactive; RPL19A-GFP yeast: inactive; CIT2-GFP yeast: 164

Results for CCN1/C(=C\C(=S)Nc2ccccc2)Sc2ccccc21 ?
LAP4 TOR yeast: inactive; MEP2 TOR yeast: inactive; AGP1 TOR yeast: inactive; RPL19A-GFP yeast: inactive; CIT2-GFP yeast: inactive
